The assay concerns the target Estrogen receptor (Homo sapiens) (UniProt P03372). The assay is described as follows: ERalpha ligand binders by competition, primary screen, cell-based, Cos7 ERalpha-GFP, flow cytometry (AID 1211).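 Note: 0% = DMSO vehicle wells and 100% = no E2-Alexa633 signal left.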 Particulars: fluorescent ligand competition, stronger effect = higher value.

Activity calls are given as the source filed them. The rule behind the calls is not given here.

The values that follow come from PubChem BioAssay AID1211 (NMMLSC, 2008).

Chain of Estrogen receptor (Homo sapiens) (P03372 whole entry, looked up): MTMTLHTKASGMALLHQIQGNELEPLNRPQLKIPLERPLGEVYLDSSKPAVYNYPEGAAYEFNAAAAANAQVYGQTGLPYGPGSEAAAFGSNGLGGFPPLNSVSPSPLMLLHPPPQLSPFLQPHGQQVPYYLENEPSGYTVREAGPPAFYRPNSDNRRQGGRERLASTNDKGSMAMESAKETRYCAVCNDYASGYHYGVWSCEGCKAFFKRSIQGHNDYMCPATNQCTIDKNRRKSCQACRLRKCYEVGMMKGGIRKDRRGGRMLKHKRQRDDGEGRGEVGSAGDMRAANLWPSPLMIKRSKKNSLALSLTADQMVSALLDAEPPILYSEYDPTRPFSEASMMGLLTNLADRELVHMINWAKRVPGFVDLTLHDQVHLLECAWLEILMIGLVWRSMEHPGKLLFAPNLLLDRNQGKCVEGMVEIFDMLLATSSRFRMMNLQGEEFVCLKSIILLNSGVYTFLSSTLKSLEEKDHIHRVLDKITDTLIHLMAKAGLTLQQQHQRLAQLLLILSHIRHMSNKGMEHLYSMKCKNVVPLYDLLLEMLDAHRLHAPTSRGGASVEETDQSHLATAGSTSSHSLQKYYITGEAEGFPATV

As for `Cc1ccccc1Nc1nnc(SCC(=O)NCc2ccco2)s1`, the inhibition of ligand binding is 40% (inactive) (at 10 µM) and 11% (binding inhibition, at 0.1 µM).

For the molecule `Clc1ccc(Sc2cc(N3CCOCC3)nc(-c3ccccc3)n2)cc1`, the inhibition of ligand binding runs as follows: (at 10 µM) 41% (inactive); (binding inhibition, at 0.1 µM) 25%.

In the case of `Nc1ccc(-c2cc(-c3ccc(N)cc3)nc(-c3ccccc3)n2)cc1`, the inhibition of ligand binding is, setting by setting: (at 10 µM) 51% (inactive); (binding inhibition, at 0.1 µM) 12%.

Regarding `COc1cc(C=C(c2nc3ccccc3s2)c2nc3ccccc3s2)ccc1O`, the inhibition of ligand binding by setting is: (at 10 µM) 31% (inactive); (binding inhibition, at 0.1 µM) 35%.

As for `CCOc1ccc(Nc2oc(-c3ccccc3Cl)nc2C#N)cc1`, the inhibition of ligand binding is, setting by setting: (at 10 µM) 29% (inactive); (binding inhibition, at 0.1 µM) 35%.

With `c1coc(-c2nnc3sc(Cc4cccs4)nn23)c1`, the inhibition of ligand binding is, setting by setting: (at 10 µM) 24% (inactive); (binding inhibition, at 0.1 µM) 14%.

As for `O=c1oc2ccccc2cc1-c1ccc(O)cc1`, the inhibition of ligand binding is, setting by setting: (at 10 µM) 60% (inactive); (binding inhibition, at 0.1 µM) 24%.

For `COc1ccc(C2Nc3ccccc3C(=O)N2c2ccccc2)cc1CSc1ccccn1` (stereo not drawn), the inhibition of ligand binding was 44% (inactive) (at 10 µM) and 17% (binding inhibition, at 0.1 µM).

Turning to `CCc1ccc2[nH]c(=O)c(CN(Cc3ccc4c(c3)OCO4)C(=O)c3ccco3)cc2c1`, the inhibition of ligand binding reads like this: (at 10 µM) 0% (inactive); (binding inhibition, at 0.1 µM) 62%.

As for `CN1CCC(=NNC(=O)c2cn(-c3ccccc3)nc2-c2ccccc2)CC1`, the inhibition of ligand binding runs as follows: (at 10 µM) 3% (inactive); (binding inhibition, at 0.1 µM) 11%.

`Oc1c(C=Nc2cccc3cccnc23)sc2ccccc12`: the inhibition of ligand binding is, setting by setting: (at 10 µM) 40% (inactive); (binding inhibition, at 0.1 µM) 21%.

As for `COc1ccc2c(c1)C1C=CCC1C(c1cc3c(cc1Br)OCO3)N2` (stereo not drawn), the inhibition of ligand binding (at 10 µM) was 0% (inactive) and the inhibition of ligand binding (binding inhibition, at 0.1 µM) worked out at 10%.

In the case of `CCc1ccc(Nc2cc(C(=O)NCCCN3CCOCC3)c3ccccc3n2)cc1`, the inhibition of ligand binding was 25% (inactive) (at 10 µM) and 32% (binding inhibition, at 0.1 µM).

In the case of `COc1ccc2c(c1)c(=O)oc1cc3oc(C)c(C)c3cc12`, the inhibition of ligand binding (at 10 µM) was 3% (inactive) and the inhibition of ligand binding (binding inhibition, at 0.1 µM) was found to be 16%.

On to `Nc1ccc2nn(-c3cccc4ccccc34)nc2c1`, for which the inhibition of ligand binding reads like this: (at 10 µM) 0% (inactive); (binding inhibition, at 0.1 µM) 12%.

Regarding `Cc1ccc(C)c(SCC(=O)OCC(=O)c2ccco2)c1`, the inhibition of ligand binding was 0% (inactive) (at 10 µM) and 28% (binding inhibition, at 0.1 µM).

Take `C[C@@H]1O[C@@H](Oc2c(-c3cc(O)c(O)c(O)c3)oc3cc(O)cc(O)c3c2=O)[C@H](O)[C@H](O)[C@H]1O`: the inhibition of ligand binding was 52% (inactive) (at 10 µM) and 26% (binding inhibition, at 0.1 µM).

With `O=C(Nc1ccc(-c2nc3ccc(NC(=O)c4cccs4)cc3[nH]2)cc1)c1cccs1`, the inhibition of ligand binding is, setting by setting: (at 10 µM) 39% (inactive); (binding inhibition, at 0.1 µM) 20%.

`COC(=O)c1c(-c2ccncc2)csc1NC(=O)c1ccoc1C`: the inhibition of ligand binding was 41% (inactive) (at 10 µM) and 25% (binding inhibition, at 0.1 µM).

As for `Nc1ccc(-c2nc3ccc(C(=O)O)cc3s2)cc1`, the inhibition of ligand binding is 0% (inactive) (at 10 µM) and 42% (binding inhibition, at 0.1 µM).

In the case of `CN1CCc2cccc3c2[C@@H]1Cc1ccc(O)c(O)c1-3`, the inhibition of ligand binding (at 10 µM) was 42% (inactive) and the inhibition of ligand binding (binding inhibition, at 0.1 µM) was determined as 6%.

In the case of `CCC(=O)Nc1ccc(C(=O)Cn2nc(C(=O)O)c3ccccc3c2=O)cc1`, the inhibition of ligand binding by setting is: (at 10 µM) 50% (inactive); (binding inhibition, at 0.1 µM) 30%.

In the case of `COc1ccccc1-c1nnc2n1N=C(c1ccc(O)c(O)c1)CS2`, the inhibition of ligand binding (at 10 µM) was 46% (inactive) and the inhibition of ligand binding (binding inhibition, at 0.1 µM) was determined as 10%.

`O=C(Nc1nc(-c2ccc(S(=O)(=O)N3CCOCC3)cc2)cs1)c1ccccc1`: the inhibition of ligand binding reads like this: (at 10 µM) 48% (inactive); (binding inhibition, at 0.1 µM) 25%.

As to `O=Cc1ccc2oc3nc4n(c(=O)c3c(=O)c2c1)CCCS4`, the inhibition of ligand binding runs as follows: (at 10 µM) 40% (inactive); (binding inhibition, at 0.1 µM) 15%.

As for `CCN(CC)CCCNC(=O)c1nn(-c2ccccc2OC)c(=O)c2ccccc12`, the inhibition of ligand binding is 39% (inactive) (at 10 µM) and 62% (binding inhibition, at 0.1 µM).

As to `Cc1ccc(S(=O)(=O)Cc2ccc(C(=O)N3CCN(Cc4ccccc4)CC3)o2)cc1`, the inhibition of ligand binding was 25% (inactive) (at 10 µM) and 9% (binding inhibition, at 0.1 µM).

As to `C/C(=N\Nc1ccc([N+](=O)[O-])cc1)c1cccc(N)c1`, the inhibition of ligand binding was 4% (inactive) (at 10 µM) and 35% (binding inhibition, at 0.1 µM).

For `O=C(Nc1nc(-c2nc3ccccc3s2)cs1)C1COc2ccccc2O1` (stereo not drawn), the inhibition of ligand binding is 33% (inactive) (at 10 µM) and 11% (binding inhibition, at 0.1 µM).

For the molecule `Cc1ccc(C(=O)Nc2nc(-c3cccnc3)cs2)o1`, the inhibition of ligand binding runs as follows: (at 10 µM) 29% (inactive); (binding inhibition, at 0.1 µM) 20%.

As to `CCc1ccc2c(c1)[C@H]1OCC[C@H]1[C@@H](c1cccs1)N2`, the inhibition of ligand binding (at 10 µM) was 0% (inactive) and the inhibition of ligand binding (binding inhibition, at 0.1 µM) worked out at 21%.

For `COc1ccccc1N1CCN(C(=O)c2cc3c(s2)CCC3)CC1`, the inhibition of ligand binding by setting is: (at 10 µM) 41% (inactive); (binding inhibition, at 0.1 µM) 55%.

For `CN(C)c1ccc(N=Cc2ccco2)cc1`, the inhibition of ligand binding by setting is: (at 10 µM) 37% (inactive); (binding inhibition, at 0.1 µM) 23%.

`Cn1nc([N+](=O)[O-])c2c(-c3nc4ccccc4s3)c(N)n(C3CCCCC3)c2c1=O`: the inhibition of ligand binding was 30% (inactive) (at 10 µM) and 18% (binding inhibition, at 0.1 µM).

On to `Oc1ccc(-c2csc(-c3c[nH]c4ccccc34)n2)c(O)c1`, for which the inhibition of ligand binding was 57% (inactive) (at 10 µM) and 45% (binding inhibition, at 0.1 µM).

Take `Oc1ccc(N=Cc2ccc(O)c(O)c2)cc1`: the inhibition of ligand binding is, setting by setting: (at 10 µM) 0% (inactive); (binding inhibition, at 0.1 µM) 41%.

As for `COc1ccc(N2Cc3cccc(C(=O)N4CCN(C(=O)c5ccco5)CC4)c3C2=O)cc1`, the inhibition of ligand binding runs as follows: (at 10 µM) 20% (inactive); (binding inhibition, at 0.1 µM) 38%.

As for `COC(=O)c1ccc2c(=O)n(CCCCCC(=O)NCc3ccc4c(c3)OCO4)c(=O)[nH]c2c1`, the inhibition of ligand binding (at 10 µM) was 19% (inactive) and the inhibition of ligand binding (binding inhibition, at 0.1 µM) came out at 18%.

As for `O=C(COC(=O)CN1C(=O)c2ccccc2C1=O)Nc1ncc(Cl)cc1Cl`, the inhibition of ligand binding (at 10 µM) is 7% (inactive) and the inhibition of ligand binding (binding inhibition, at 0.1 µM) came to 14%.
